Screening data deposited in PubChem BioAssay by several laboratories.
A selection: hits, their analogues and other compounds. The true share with any hit is near 1.1%.
CCHF vOTU inh-1 = CCHFV vOTU protease inhibition | Pep-AMC fluorescence | 370,000 tested, 0.55% active | inhibition, % at 11.5 µM | AID 651958; further: 0% = vehicle wells with enzyme and 100% = no enzyme wells
Y pestis TopoI = Y. pestis Topo-I inhibition via cleavage products | Y. pestis Topo-I cleavage product accumulation, plate reader | activity, % at 10 µM | 360,000 tested, 0.064% active; in the data active means activity above about 50%, passing the limit was not always enough
Vc quorum ag = induces V. cholerae light production without autoinducers; V. cholerae BH1578 lux reporter, luminescence, 6 h; activation, % at 18.7 µM; 350,000 tested, 0.16% active; in the data active means activation mostly above about 9.7%, no sharp cut-off
PrPC surface inh = reduces human prion protein on the cell surface | 370,000 tested, 0.43% active | inhibition, % at 13.8 µM | AID 720596 | P04156 | cell surface PrPC, TR-FRET read-out; in the data active means inhibition above about 24%; further: 0% = median of the test wells and 100% = reference compound wells
CCHF vOTU inh-2 = CCHFV vOTU protease inhibition, confirmation. inhibition, % at 11.5 µM. Recombinant CCHFV vOTU, Pep-AMC fluorescence. shares compounds with CCHF vOTU inh-1. 1,900 tested, 17% active
* hit, by the source's call; i = inactive; . = no result shown. Unless noted, no stated cut-off is given here; in the data, active means inhibition above about 30%; inactive means the rest.

SMILES	CCHF vOTU inh-1	Y pestis TopoI	Vc quorum ag	PrPC surface inh	CCHF vOTU inh-2
O=c1[nH]c(C2CCCN(S(=O)(=O)Cc3ccccc3)C2)nc2c1nnn2Cc1cccc(Cl)c1 (stereo not drawn)	29.9*	34.9	-0.1	6.2	-4.9
COc1ccc2[nH]c(C)c(CCNC(=S)Nc3ccccc3OC)c2c1	15.3	-7.7	2.2	11.5	.
CCN(C[C@H]1N[C@@](Cc2ccccc2)(C(=O)OC)[C@H]2C(=O)N(C)C(=O)[C@@H]12)C(=O)Nc1ccc(Cl)cc1	-0.2	13.6	i	-4.1	.
Cc1ccc(CN2CC(C(=O)N3CC(C)CC(C)C3)CC2=O)cc1 (stereo not drawn)	8.0	8.0	i	8.2	.
O=C(N/N=C\c1ccoc1)c1ccco1	10.7	1.5	i	-3.8	.
CN1C(C(=O)Nc2cccc(O)c2)=CC(c2cccs2)=NS1(=O)=O	32.6*	-8.5	-0.3	-33.7	-6.8
Cc1ccc(S(=O)(=O)N2[C@@H](c3ccc(Cl)cc3)C(C(=O)O)=CC[C@H]2c2ccc(Cl)c(Cl)c2)cc1	32.8*	4.1	-0.5	-6.6	12.7
CCOC(=O)c1c(-c2ccsc2)csc1N	3.6	-8.6	i	-4.9	.
Cc1nc2c(o1)C(=O)c1ccccc1C2=Nc1ccccc1	41.5*	0.4	-0.8	-9.7	53.1*
COC(=O)C1=CN(c2cccc(OCc3ccccc3)c2)C(N)=C(C#N)C1c1ccccc1 (stereo not drawn)	-0.3	.	.	-4.1	.
Cc1cc(C(=O)Nc2cccc(S(=O)(=O)N3CCOCC3)c2)c2ccccc2n1	35.5*	1.8	1.3	-2.9	-4.1
CCN1CCN(c2oc(-c3ccccc3C)nc2S(=O)(=O)c2ccccc2)CC1	35.5*	-4.5	-1.8	0.3	4.4
O=C(Nc1ccc(Cl)c(C(F)(F)F)c1)c1ccncc1	-20.5	-9.8	-0.2	14.9	.
COc1ccccc1-c1ccc(NC2CCCCC2)nn1	2.7	17.6	-0.6	8.3	.
O=C(NCc1ccc2c(c1)OCO2)c1c(F)c(F)c(F)c(F)c1F	-3.5	8.8	-2.0	3.3	.
CN(C)c1ccc(C(=S)N2CCN(S(=O)(=O)c3ccccc3)CC2)cc1	-5.5	24.3	i	-0.1	.
CSCc1nc2scc(-c3ccccc3)c2c(=O)[nH]1	4.0	-7.0	i	-7.5	.
CN1C(=O)C(=Cc2ccc(N3CCOCC3)o2)C(=O)N(C)C1=O	29.5*	-0.8	-0.3	-39.9	1.0
Oc1cc(NCCN2CCOCC2)cc2cccnc12	99.2*	13.4	-0.4	-41.7	45.8*
Cc1ccc(C)c(NC(=O)C2CCN(C(=O)c3cccs3)CC2)c1	5.8	0.7	-0.3	3.9	.
CCN1C(=O)/C(=C/c2ccc(C)s2)NC1=S	31.2*	-3.7	-0.7	5.3	-13.6
Cc1cc(C)cc(OCC(=O)N2N=C(c3cccnc3)CC2(O)C(F)(F)F)c1 (stereo not drawn)	-14.5	11.8	0.7	6.9	.
O=[N+]([O-])c1c(Nc2ccccn2)cc(Cl)c2nonc12	113.0*	-8.5	-0.4	-7.6	94.5*
O=C(NC1CCCCC1)C(c1ccccc1F)N(C(=O)c1csnn1)C1CCCC1 (stereo not drawn)	65.2*	-5.2	-0.3	-0.2	-5.5
CC(C(=O)Nc1nc(-c2ccc(F)c(F)c2)cs1)N1C(=O)C2CC=CCC2C1=O (stereo not drawn)	30.8*	-5.1	i	-0.8	-8.3
SMILES	CCHF vOTU inh-1	Y pestis TopoI	Vc quorum ag	PrPC surface inh	CCHF vOTU inh-2
O=C(O)c1ccc(NC2=C(n3nnc4ccccc43)C(=O)c3ccccc3C2=O)cc1	86.7*	-5.2	i	-71.2	89.3*
O=C(c1ccco1)N1CCN(C(=O)c2ccc(CS(=O)c3ccc(Cl)cc3)o2)CC1 (stereo not drawn)	39.3*	5.3	i	-6.7	-8.3
COc1ccccc1CCNC(=O)c1ccc(OC)c(OC2CCN(C(C)C)CC2)c1	3.6	-0.3	i	-6.0	.
O=[N+]([O-])c1cc(Cl)ccc1N1CCN(c2ccccc2O)CC1	-0.6	4.7	i	-6.7	.
CC(C)N(C(=O)COC(=O)[C@H](C)NC(=O)c1ccco1)c1ccccc1	-10.5	-0.1	-0.3	0.4	.
COc1cc(SC)ccc1C(=O)OCC(=O)NC1CCCCC1	-8.6	9.3	-0.6	4.0	.
CCN(Cc1ccccc1)Cc1ccc(OCc2ccccc2)cc1	-4.2	2.3	-0.9	3.1	.
CCN1/C(=C\C=C(C(C)=O)C(C)=O)Sc2ccccc21	37.1*	2.2	-0.8	-33.0	25.0
